Most compounds without a hit are left out; they make up all but 8.1% or so of the library.
Shh pathway inh – blocks Sonic Hedgehog signaling. Shh-LIGHT2 Gli-luciferase reporter, 30 h. inhibition, % (no concentration beside the values). actives 2.1% (n = 22,000);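 active = mean inhibition across valid replicates above about 65%, limit read from the data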;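 also: pathway switched on by Shh-conditioned medium diluted 1 in 25 in low serum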
NOMO-1 viab – STK33 inhibitor candidate reducing NOMO-1 cell viability; NOMO-1 AML viability, CellTiter-Glo luminescence, 72 h; inhibition, % (test concentration not listed); actives 7.5% (n = 37,000); in the data active = inhibition above about 80%
MITF inhib – MITF inhibition | TRPM1 promoter luciferase, luminescence, 24 h | inhibition, % (concentration not given with the values) | actives 0.28% (n = 37,000) | AID 2240; in the data active = inhibition above about 85%;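 also: human melanocyte line stably carrying TRPM1 promoter luciferase reporter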
Numbers without * were called inactive; x = no result given.

SMILES	Shh pathway inh	NOMO-1 viab	MITF inhib
CC(=O)Oc1ccc(/C=C/c2cc(OC(C)=O)cc(OC(C)=O)c2)cc1	-13	88*	84
CO[C@H]1[C@H](O)[C@@H](O[C@H]2CC[C@]3(C=O)C4CC[C@]5(C)[C@@H](C6=CC(=O)OC6)CC[C@]5(O)C4CC[C@@H]3C2)O[C@@H](C)[C@@H]1O (stereo not given in full)	-53	112*	29
CCc1cccc(C)c1N(C(=O)CCl)C(C)COC (stereo not given)	-61	14	3
O=C(Cn1cc(C(=O)c2ccccc2)c2ccccc21)NCC1CCCO1 (stereo not given)	x	23	-6
CCC(C)[C@H]1O[C@]2(C=C[C@@H]1C)C[C@@H]1C[C@@H](C/C=C(\C)[C@@H](OC3C[C@H](OC)C(O[C@H]4C[C@H](OC)[C@@H](O)[C@H](C)O4)[C@H](C)O3)[C@@H](C)/C=C/C=C3\CO[C@@H]4[C@H](O)C(C)=C[C@@H](C(=O)O1)[C@]34O)O2 (stereo not given in full)	5	104*	100*
O=C(O)CP(=S)(c1ccccc1)c1ccccc1	9	-14	16
OC(Cc1ccncc1)C(Cl)(Cl)Cl (stereo not given)	2	-5	-6
c1ccc(CSc2nnc(-c3ccccc3)o2)cc1	-65	39	-29
CO[C@H]1[C@@H](O)[C@@H](C)O[C@@H](OC2CCC3(C)C(CC[C@@H]4[C@@H]3CCC3(C)C(C5=CC(=O)OC5)C(O)CC43O)C2)[C@@H]1O (stereo not given in full)	-10	121*	19
CC1=CC(=O)C2=C(C)C[C@H](O)[C@@H]3[C@H](OC(=O)[C@H]3C)[C@H]12	-2	-13	3
CCC[C@H]1C[C@H]2OC(=O)c3c(cc(OC)c(OC)c3O)[C@H]2O1	-25	14	43
COc1ccc2c(c[n+](C)c3c4cc5c(cc4ccc23)OCO5)c1OC	-9	142*	72
CC(C(=O)Nc1ccc(Cl)cc1C(=O)c1ccccc1)N1C(=O)C2C3C=CC(C3)C2C1=O (stereo not given)	x	36	19
CCc1cccc(CC)c1N(COC)C(=O)CCl	11	50	26
Cc1cc(C(F)F)n2nc(C(=O)Nc3ccc4c(C(F)(F)F)cc(=O)oc4c3)nc2n1	x	13	-17
COc1cc(C)c(Oc2cc(C)cc(O)c2)c(O)c1	-7	-4	9
COC1=CC(=O)O[C@@H](CCc2ccc3c(c2)OCO3)C1	-6	13	-7
